Shiga inhibitor = A qHTS for Small Molecule Inhibitors of Shiga Toxin. Vero cells, Shiga toxin protein synthesis inhibition reporter. inhibition, % at 38.7 µM. 290,000 compounds, 9.2% hits. AID 2315, 2010; in the data active = inhibition mostly above about 28%, no sharp cut-off; inactive = mostly below about 43%; also: 0% is about no effect
HCMV inh = qHTS Assay for inhibitors of the human cytomegalovirus (HCMV); HFF cells, HCMV-luciferase reporter, 72 h; active compounds read low; activity change, negative = inhibition, % at 57.5 µM; 410,000 compounds, 4.5% hits; AID 1259415, 2018; in the data active = activity change below about -60%; inconclusive = no clear call, values can overlap the other calls; inactive = above about -39%; also: % is scaled to controls: 0 for no effect and ±100 for the full control effect
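Compounds were evaluated in HFFs infected with an HCMV luciferase reporter virus (MOI 1 PFU/cell). Luciferase in lysates collected 72 h post infection served as the replication measure.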
Pf growth 48h = Primary qHTS for delayed death inhibitors of the malarial parasite plastid, 48 hour incubation; P. falciparum luciferase growth in erythrocytes, 48 h; Potency, µM (highest dose often 28.7 µM), inactives show at the top dose activity change, negative = inhibition, usual class: inhibitors; 310,000 compounds, 5.9% hits; AID 504832, 2011; also: potency is read from the fitted curve at half-maximal effect; % is scaled to controls: 0 for no effect and ±100 for the full control effect
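Luminescence readout; reporter = integrated firefly luciferase in P. falciparum. RBC culture at 2% hematocrit, 0.1% parasitemia final, 37 C/5% CO2; decreased signal taken as growth inhibition.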
Cycloheximide cs = Cycloheximide Counterscreen for Small Molecule Inhibitors of Shiga Toxin | AID 2314, 2010 | cell reporter, cycloheximide protein synthesis inhibition counterscreen | 300,000 compounds, 12% hits | max response, %; in the data active = max response mostly above about 13%, no sharp cut-off; inactive = mostly below about 14%; also: read at 38.3 µM for the half of the compounds with a filed dose; 0% is about no effect
Pf growth 96h = Primary qHTS for delayed death inhibitors of the malarial parasite plastid, 96 hour incubation | AID 504834, 2011 | 320,000 compounds, 6.9% hits | Potency, µM (titrated, usually from 28.7 µM), inactives show top-dose activity change, negative = inhibition, hits mostly inhibitors | P. falciparum luciferase reporter growth, 96 h; also: potency is read from the fitted curve at half-maximal effect; % is scaled to controls: 0 for no effect and ±100 for the full control effect
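Plates of compound plus infected erythrocytes (2% hematocrit, 0.05% parasitemia final) incubate 96 hours, 37 C, 5% CO2. Detection reagent added; reduced luminescence from the parasites' luciferase reporter flags inhibition.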
The depositor's hits bear a star; i = inactive; ? = inconclusive; . = not tested or not shown; + = active, no number; ! = not confirmed by another sample; [ ] = dose if it differs, or a comment. The list is not random: actives were taken first. Their share in the collection is about 20%. Unless noted, calls follow the shape of the dose curve; as a rule, active = well fitted inhibition curve with a large enough effect; inconclusive = small, poorly fitted or top-dose-only effect, or another doubt; inactive = no such curve, though single readings can be large or run the other way.

SMILES	Shiga inhibitor	HCMV inh	Pf growth 48h	Cycloheximide cs	Pf growth 96h
COc1ccccc1N1CCN(c2nc3ccccc3nc2C(C#N)C(=O)OC(C)C)CC1 (configuration not stated)	-2.2	59.5	1.85µM*	-1.4	2.08µM*
O=C(Nc1cccc2ccccc12)N1CCN(c2ncccn2)CC1	16.9	-20.1	-0.8%	10.9	-17.5%
CCOc1c(Nc2ccccc2O)c(=O)c1=O	-3.3	-1.4	50.1%	-2.9	4.3%
CCC1(c2ccc(F)cc2)NC(=O)N(CC(=O)N2CC(=O)Nc3ccccc32)C1=O (configuration not stated)	.	?	?	.	-3.8%
COc1cccc(/C=C2\Oc3cc(OCC(=O)N4CCCC4)ccc3C2=O)c1OC	-3.7	13.7	13.1µM*	14.8*	10.4µM*
Cc1cccc(OCCCn2c(CO)nc3ccccc32)c1	122.4*	-12.2	37.2%	43.9*	24.4%
CCc1cc(C(=O)c2ccc(Br)cc2)c(NC(=O)CN(CC)CC)s1	-0.8	3.9	5.86µM*	-2.4	8.28µM*
CC(C)C[C@H](NC(=O)NCc1ccccc1Cl)C(=O)O	23.9	53.3	6.9%	-3.6	0.928µM*
O=c1c2ccccc2c(-c2ccc(Cl)cc2)nn1-c1ccccc1	-8.9	-63.4*	3.29µM*	-0.6	?
CNC(=S)N/N=C/c1cc(C)ccc1C	-12.6	-18.7	-17.5%	1.3	?
Cc1cc(C)c(C#N)c(N2CCN(c3ccccc3)CC2)n1	-6.0	-9.9	0.9%	-2.4	33.7%
CC(NC(=O)Nc1ccc(Cl)cc1)C1CCCO1 (configuration not stated)	20.0*	-14.3	72.8%	8.1	?
CC(=O)c1ccc(NC(=O)C(C)Sc2nnc3ccccn23)cc1 (configuration not stated)	.	-16.6	?	.	9.28µM*
O=C(Nc1ccc(Cl)cc1)N1CCN(c2ccc3nnc(-c4ccc(F)cc4)n3n2)CC1	8.0	-63.1*!	9.28µM*	5.0	?
CCOC(=O)c1c(NC(=O)c2ccc(OC)cc2)sc2c1CCCCC2	.	3.7	.	.	.
COc1ccc2c(c1)c(/C=C/c1cc[n+](C)cc1)cn2C	-6.6	-97.6*	1.17µM*	-3.3	0.37µM*
COC(=O)c1ccc(NC(=S)N2CCCC2)cc1	25.9	-22.9	-4.3%	8.2	?
COc1ccc(F)cc1S(=O)(=O)N1CCC2(CC1)OCCN2S(=O)(=O)c1cccs1	.	-34.5	?	.	?
O=c1c(Cl)c(Cl)cnn1Cc1ccccc1Cl	-26.2	-101.0*	-0.9%	-13.2	?
CC(C)OCCCNC(=S)Nc1ccc2nc3n(c(=O)c2c1)CCCCC3	-4.9	-18.0	-12.2%	-1.5	30.7%
O=C(O)COc1c(-c2ccco2)oc2ccccc2c1=O	21.0	-5.0	28.1%	7.4	0.0%
CCOc1ccc(S(=O)(=O)NC2CCCCCC2)cc1	-7.6	-26.3	7.2%	-0.3	-19.0%
CC(C)(C)c1ccc(COc2ccsc2C(=O)O)cc1	35.4*	29.0	?	20.8*	6.9%
CC(=O)NC(Cc1ccccc1F)C(=O)NC1CCN(S(=O)(=O)c2ccccc2)CC1 (configuration not stated)	14.6	11.9	6.1%	-4.5	44.2%
CC[N+]1(C)CC2CCC(C)(C1)C2(C)C (configuration not stated)	3.8	-22.3	21.5%	0.6	?
SMILES	Shiga inhibitor	HCMV inh	Pf growth 48h	Cycloheximide cs	Pf growth 96h
Brc1ccc(Nc2nc(-c3cccnc3)cs2)cc1	121.1*	42.8	6.5%	53.9*	10.2%
Cc1cccc(N2CCN(C(=O)Cn3nc(C)n4cccc4c3=O)CC2C)c1 (configuration not stated)	-5.7	-7.9	14.0%	-0.6	42.7%
CCOC(=O)Cn1nc(-c2ccc(C)cc2)ccc1=O	27.6*	29.6	9.7%	19.2*	.
CCN(CC)Cc1c(NC(=O)c2ccc(OC)cc2)sc2c1CCCC2	.	-89.6*	.	.	.
OC[C@@H](O)C(O)[C@H](O)[C@H](O)CO (some centres not stated)	-2.7	.	.	-8.3	.
COc1ccc2c(c1OC)C(=O)OC2Nc1nc(-c2ccc(-c3ccccc3)cc2)cs1 (configuration not stated)	120.7*	42.2	425.0%	80.2*	i
CCOc1ccccc1N1CCN(C(=O)c2cn(CC3CCCCC3)nn2)CC1	142.1*	76.5	10.6%	37.4*	?
CN(CC(=O)Nc1ccc(F)cc1)C(=O)c1cccc(S(=O)(=O)N2CCN(c3ccc(F)cc3)CC2)c1	.	-63.3*	11.7µM*	.	?
O=C(Nc1ccc(O)cc1)c1c(O)c2c([nH]c1=O)CCCC2	146.2*	37.3	344.7%	44.4*	28.4%
O=[N+]([O-])c1cc(S(=O)(=O)N2CCCC2)ccc1OCc1ccccc1	17.2	-26.1	-6.3%	28.3*	0.7%
COc1cccc(NC(=S)N2C3CCCC2CC(NC(=O)C2CC2)C3)c1 (configuration not stated)	11.9	-3.8	11.9%	6.6	2.9%
Nc1c(Cl)ncnc1N/N=C/c1ccccn1	+	-98.9*	2.08µM*	24.7*	2.94µM*
CCNC(=O)c1ccc(NS(=O)(=O)c2ccc3[nH]c(=O)[nH]c3c2)cc1	46.1*	.	229.9%	29.7*	150.3%
Cc1sc2ncnc(N3CCC(C(=O)Nc4cc(S(C)(=O)=O)ccc4Cl)CC3)c2c1C	.	-33.3	9.28µM*	.	?
COCCNc1ccc([N+](=O)[O-])cc1C(=O)Nc1cccc(C)n1	23.2	22.2	11.4%	10.6	?
CCOC(=O)c1ccc(N2C(=O)c3n[nH]c(-c4cccs4)c3C2c2cccc(OC)c2)cc1 (configuration not stated)	.	-107.3*	.	.	.
O=C(COc1ccc([N+](=O)[O-])cc1)Nc1ccccc1N1CCCC1	-12.2	-64.3*	0.0%	1.0	27.5%
CCOC(=O)C1CCN(C(=O)c2ccccc2NC(=O)C2=C(C)OCCS2)CC1	-7.5	13.6	10.4µM*	-1.9	?
c1ccc(CNc2nc(NCCOc3ccccc3)c3sccc3n2)cc1	.	-32.5	.	.	.
Cc1ccc(C=Nc2ccc(N(C)C)cc2)o1	109.0*	-75.7*	?	24.2*	0.928µM*
CC(C)n1ncc(N2CCOCC2)c(Cl)c1=O	7.5	.	39.4%	13.8*	65.6%
C/C(=N\NC(=O)c1ccc([N+](=O)[O-])cc1)c1c(O)cc(C)oc1=O	27.7	-22.2	-14.4%	7.2	7.1%
